Test results published in PubChem BioAssay (NCI).
Compounds without any hit were thinned out: in the full panel of roughly 83,000, 20% have a hit.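 Plates (96-well) were seeded with cells, treated with compound at one concentration, and incubated for 48 hours before percent growth was determined.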 Values without a mark were called inactive. The source made the active and inactive calls. The calls were made as follows: active = growth percent below 10; inactive = the rest.

How the values were obtained:
Assay in all cases: NCI-60 one-dose screen, 48 h (100 = growth as untreated, 0 = no growth, -100 = all killed)
Conditions in all cases: 10 µM unless noted
DU-145 prostate = system: DU-145 prostate
K-562 leukemia = system: K-562 leukemia
MALME-3M melanoma = system: MALME-3M melanoma
MDA-MB-231 breast = system: MDA-MB-231 breast
RXF 393 renal = system: RXF 393 renal
SF-268 CNS = system: SF-268 CNS
SF-295 CNS = system: SF-295 CNS
SF-539 CNS = system: SF-539 CNS
UACC-257 melanoma = system: UACC-257 melanoma
M14 melanoma = system: M14 melanoma
HCT-15 colon = system: HCT-15 colon
HT29 colon = system: HT29 colon
SNB-75 CNS = system: SNB-75 CNS
SNB-19 CNS = system: SNB-19 CNS
U251 CNS = system: U251 CNS
PC-3 prostate = system: PC-3 prostate
SK-MEL-5 melanoma = system: SK-MEL-5 melanoma
UACC-62 melanoma = system: UACC-62 melanoma
LOX IMVI melanoma = system: LOX IMVI melanoma
SK-MEL-28 melanoma = system: SK-MEL-28 melanoma

SMILES	growth (DU-145 prostate)	growth (K-562 leukemia)	growth (MALME-3M melanoma)	growth (MDA-MB-231 breast)	growth (RXF 393 renal)	growth (SF-268 CNS)	growth (SF-295 CNS)	growth (SF-539 CNS)	growth (UACC-257 melanoma)	growth (M14 melanoma)	growth (HCT-15 colon)	growth (HT29 colon)	growth (SNB-75 CNS)	growth (SNB-19 CNS)	growth (U251 CNS)	growth (PC-3 prostate)	growth (SK-MEL-5 melanoma)	growth (UACC-62 melanoma)	growth (LOX IMVI melanoma)	growth (SK-MEL-28 melanoma)
C[C@]12CC[C@@H]3c4ccc(O)cc4CC[C@H]3[C@@H]1C[C@H](O)C2	93.9%	19.7%	80.5%	64.6%	100%	78.4%	87.3%	73.5%	78.5%	52.7%	44.4%	94.1%	84.2%	66.2%	63.3%	80%	64.9%	43.6%	63.4%	84.3%
CCOC(=O)c1c(C)nc2c(c1N)/C(=C/c1ccc[nH]1)C(=O)N2Cc1ccc(C(F)(F)F)cc1	79.1%	63.4%	62.1%	18.3%	48.6%	55.5%	29.4%	40.4%	77.6%	69.8%	68.8%	70%	25.3%	36.3%	25.2%	52.1%	82.2%	81.8%	56.7%	89.6%
COc1ccc2oc(=O)cc(-c3c(C#N)c(N)n4nc(N)c(C#N)c4c3C#N)c2c1	106%	86.4%	77.4%	104%	100%	89.9%	103%	98.2%	107%	111%	102%	90.7%	116%	112%	101%	104%	99%	107%	95%	107%
NC(=O)c1ccc2nc3c(n2c1)C(=O)C(=O)c1ccccc1-3	-96.3% (active)	-28.2% (active)	-97.3% (active)	-17.3% (active)	-96.5% (active)	-70.2% (active)	-98.7% (active)	-98.5% (active)	-98.3% (active)	-88% (active)	-63.4% (active)	-7.62% (active)	-95% (active)	-97.5% (active)	-98.6% (active)	-48.3% (active)	-100% (active)	-94.1% (active)	-78.4% (active)	-82.2% (active)
NC(=O)C(O)(c1ccccc1)c1ccccc1	105%	99.6%	113%	108%	123%	110%	99.7%	103%	91.8%	97.1%	101%	92.3%	89%	99.4%	101%	87.3%	106%	95.9%	100%	112%
Cc1cc(C)cc(Nc2nccc(-c3c(-c4ccc(F)cc4)ncn3C3CCNCC3)n2)c1	9.38% (active)	-33.3% (active)	-36.1% (active)	7.44% (active)	18.3%	28.4%	5.75% (active)	31.3%	-50.6% (active)	-86.4% (active)	9.67% (active)	-0.976% (active)	17%	27.5%	13.1%	15.4%	-87.6% (active)	21.6%	-81.3% (active)	-34.7% (active)
C#C[C@@]1(O)[C@@H](CO)O[C@@H](n2cnc3c(-c4ccccc4)ncnc32)[C@@H]1O	109%	105%	103%	126%	122%	99%	97.7%	108%	117%	97.8%	98%	101%	85.7%	112%	104%	95.5%	104%	108%	94.6%	111%
Nc1cc(N)nc(SCC(=O)O)n1	104%	101%	103%	95.4%	115%	101%	106%	102%	84.8%	102%	110%	85.1%	100%	100%	93.4%	89.9%	99.8%	99.1%	97.4%	106%
CC(=O)c1ccc(NC(=O)CSc2nnc(-c3cc(-c4ccc(Cl)cc4)nc4ccccc34)o2)cc1	90%	63%	70.8%	53.7%	87.2%	82.4%	88.3%	74.2%	97.5%	77.6%	76.9%	84.3%	82.7%	78%	28.6%	79.5%	90.5%	95.7%	46.1%	107%
c1ccc(-c2n(Cc3ccc4ccccc4n3)cc[n+]2Cc2ccc3ccccc3n2)cc1	65.8%	16.9%	19.8%	30.5%	52.2%	41.8%	67.8%	37.2%	-14.6% (active)	34.6%	102%	22.8%	42.6%	8.24% (active)	14.7%	27%	-73.4% (active)	-10.3% (active)	19.5%	24.5%
Cc1cnc(-c2ccc(-c3ccc(NC(=O)Nc4c(F)cc(F)cc4F)cc3F)c3c2C(=O)NC3)[nH]1	7.83% (active)	22.1%	-3.16% (active)	36.5%	21.5%	39.2%	58.8%	56.1%	43.8%	16.1%	49.4%	27%	17.3%	41.9%	8.19% (active)	39.7%	38.5%	0.806% (active)	32.9%	39.1%
O=S(=O)(O)c1ccc(N=NSc2ccc3ccccc3c2)cc1	103%	118%	92.3%	102%	117%	98.8%	97.4%	100%	113%	92.9%	104%	93.8%	113%	105%	96.9%	81.3%	100%	102%	86.8%	106%
O=c1c2ccccc2oc2ccc(OCCCCCCN3CCCCCC3)cc12	65.6%	2.32% (active)	-47.2% (active)	43.7%	36.8%	61.7%	38.9%	54.9%	2.49% (active)	-32% (active)	7.65% (active)	8.09% (active)	88.7%	58.3%	38.9%	34%	-36.7% (active)	-53.4% (active)	19.1%	38.5%
COc1ccc(-c2cn(-c3ccc(Cl)cc3)c(=S)[nH]2)cc1OC	78.5%	75.9%	90.2%	53%	11%	96.1%	68.6%	85.6%	65.8%	4.41% (active)	63.4%	44.2%	111%	90.6%	75%	72.4%	41.7%	72.5%	0.188% (active)	92.4%
